PP5 inh – PP5 phosphatase inhibitors, primary screen, biochemical, fluorescence. purified PP5c, OMFP substrate fluorescence. inhibition, % at 6.7 µM. 320,000 compounds, 0.18% hits;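 active = inhibition above the campaign's mean inhibition across all tested compounds plus 3 SD, cut at about 9.5% in these data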;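 also: 0% = DMSO only and 100% = 100 µM cantharidin control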
Calb FLC – C. albicans growth inhibition with fluconazole, primary screen, CaCi-2 strain, Alamar Blue fluorescence | growth inhibition, % (concentration not given with the values) | 300,000 compounds, 0.57% hits | C. albicans CaCi-2 (fluconazole-resistant clinical isolate) + fluconazole, 48 h;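 active = growth inhibition above about 58% in most replicates, limit read from the data, passing the limit was not always enough; inconclusive = exactly half the replicates above a set limit; inactive = most replicates below a set limit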;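 also: all wells also contain fluconazole at 8 µg/ml as a sub-toxic cotreatment; 0% = median of DMSO wells and 100% = median of geldanamycin control wells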
CSC inhib – cancer stem cell viability inhibitors, primary screen, luminescence; cancer stem cell-like cells viability; inhibition, % at 7.5 µM; 300,000 compounds, 1.1% hits; AID 2717, 2010; in the data active = inhibition above about 75%; inconclusive = no clear call, values can overlap the other calls; tested in HMLE shEcad cells
ALR inh – inhibitors of human ALR sulfhydryl oxidase, primary screen, biochemical, H2O2 detection, HRP-luminol luminescence, single point; FAD-linked sulfhydryl oxidase ALR (Homo sapiens), P55789; purified ALR, DTT oxidation; inhibition, % (no concentration beside the values); 290,000 compounds, 3.8% hits; AID 485317, 2010;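 active = mean replicate inhibition above about 79%, with every replicate also reaching it, limit read from the data; inconclusive = only one of the two criteria met; inactive = mean below limit and not every replicate reaching it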
Target sequence (P55789 whole entry, looked up): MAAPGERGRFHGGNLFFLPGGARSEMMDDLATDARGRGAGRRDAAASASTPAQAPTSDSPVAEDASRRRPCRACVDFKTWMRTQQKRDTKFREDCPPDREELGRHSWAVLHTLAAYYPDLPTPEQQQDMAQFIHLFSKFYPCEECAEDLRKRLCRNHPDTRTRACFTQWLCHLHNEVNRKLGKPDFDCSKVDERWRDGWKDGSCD
PP1 counter – PP1-alpha phosphatase inhibitors, primary screen, counter-screen for PP5 inhibitor project, biochemical, fluorescence, OMFP substrate, single point | purified PP1alpha | inhibition, % at 6.7 µM | 320,000 compounds, 0.9% hits | AID 2235, 2010;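 active = inhibition above the mean inhibition of all tested compounds plus 3 SD, computed separately for each screening campaign, cut at about 15% in these data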
Target sequence (P62136 whole entry, looked up): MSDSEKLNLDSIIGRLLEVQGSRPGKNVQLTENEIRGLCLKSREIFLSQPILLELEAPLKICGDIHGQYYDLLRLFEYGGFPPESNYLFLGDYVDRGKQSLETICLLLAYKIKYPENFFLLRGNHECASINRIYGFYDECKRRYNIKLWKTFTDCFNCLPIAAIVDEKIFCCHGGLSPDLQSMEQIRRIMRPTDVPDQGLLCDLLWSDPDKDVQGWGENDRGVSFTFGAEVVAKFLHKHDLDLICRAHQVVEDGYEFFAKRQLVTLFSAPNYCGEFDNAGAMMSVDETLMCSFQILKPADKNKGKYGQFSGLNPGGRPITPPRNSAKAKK
Starred values were filed as active, the others as inactive. This is a sample that favours compounds with a hit; in the whole collection about 5.4% have one here.

COc1ccc(N2CCN(C(c3cccs3)C(C)NC(=O)C(=O)N3CCOCC3)CC2)cc1 (stereo not drawn) was read as PP5 inh 1, Calb FLC -6, CSC inhib -5, ALR inh inconclusive and PP1 counter 0.
For O=C(CSC1CCCCC1)N1CCN(c2ccccc2)CC1 the results were PP5 inh -2, Calb FLC -5, CSC inhib -11, ALR inh 98* and PP1 counter -3.
CCCCS(=O)(=O)Nc1ccc2ncn(C)c(=O)c2c1 was read as PP5 inh -2, Calb FLC -4, CSC inhib 0, ALR inh -3 and PP1 counter -4.
Screening CC1(C)CC(NC(=O)c2ccccc2C(=O)NC2CC(C)(C)NC(C)(C)C2)CC(C)(C)N1 returned PP5 inh -3, Calb FLC -26, CSC inhib -8, ALR inh -3 and PP1 counter -1.
S=c1[nH]c2cc3ccccc3cc2[nH]1 was read as PP5 inh 1, Calb FLC inconclusive, CSC inhib 1 and PP1 counter -1.
`CCOc1ccc(NC(=O)CSc2nc3ccsc3c(=O)n2CCC(=O)O)cc1` gave PP5 inh 2, Calb FLC -8, CSC inhib -4, ALR inh 95* and PP1 counter -4.
Screening N/N=C(\c1ccccc1)c1cc(Cl)ccc1N returned PP5 inh 0, Calb FLC -3, CSC inhib -6, ALR inh 14 and PP1 counter -1.
Screening CCC/C(=C1/c2ccccc2C(=O)N1c1ccccc1)c1ccc2c(c1)OCCO2 returned PP5 inh 3, CSC inhib 89*, ALR inh -18 and PP1 counter 0.
Screening O=C(CSc1nc(-c2ccccc2)c(-c2ccccc2)[nH]1)NCCN1C(=O)CSC1=O returned PP5 inh 4, Calb FLC -8, CSC inhib 27, ALR inh 99* and PP1 counter -1.
For Cc1cc(C)n(/N=C/c2ccccc2O)c(=O)c1 the results were PP5 inh 0, Calb FLC -5, CSC inhib -3, ALR inh -9 and PP1 counter 1.
CC(C)=CCc1c(O)ccc(C2COc3c(CC=C(C)C)c(O)cc(O)c3C2=O)c1O (stereo not drawn) was read as PP5 inh 3, Calb FLC 17, CSC inhib -5, ALR inh 11 and PP1 counter -10.
For CCOC(=O)c1nn(-c2ccc3c(c2)OCCO3)cc1O the results were PP5 inh 2, Calb FLC -3, CSC inhib 0, ALR inh 7 and PP1 counter 0.
`Nc1ccc(-c2nc3ccc(C(=O)O)cc3s2)cc1` gave PP5 inh 8, Calb FLC 4, CSC inhib 12, ALR inh 99* and PP1 counter -1.
For COc1ccc(/C=N/NC(=O)Cn2nnc3ccccc32)cc1OC the results were PP5 inh 0, Calb FLC 3, CSC inhib -8, ALR inh -8 and PP1 counter -2.
Screening COc1ccc(C2/C=C\CN(C(=O)Nc3ccccc3-c3ccccc3)CC(=O)N2Cc2ccc(F)cc2)cc1 (stereo not drawn) returned PP5 inh 5, Calb FLC 15, CSC inhib 15, ALR inh 4 and PP1 counter 16*.
CC(NCc1cccc(OCc2ccccc2)c1)C(O)c1ccccc1 (stereo not drawn) was read as PP5 inh -1, Calb FLC -5, CSC inhib 9, ALR inh -13 and PP1 counter 0.
Screening CCOc1ccc(C(=O)Nc2cc(C)ccn2)cc1 returned PP5 inh 2, Calb FLC -16, CSC inhib -10, ALR inh 2 and PP1 counter 1.
`CC1CCN(C(=O)COC(=O)c2ccc(Cl)nc2)CC1` gave CSC inhib -3 and ALR inh 1.
`Nn1c(SCC(=O)Nc2nccs2)nnc1C1CC1` gave PP5 inh -1, Calb FLC -4, CSC inhib 2, ALR inh 99* and PP1 counter -4.
`O=C(NC1CC1)c1ccc(S(=O)(=O)NC2CCCCCC2)cc1` gave PP5 inh 3, Calb FLC 1, ALR inh -4 and PP1 counter -4.
CCc1cc(C(=O)NNC(=S)Nc2cc(C)ccc2C)cs1 was read as PP5 inh 0, Calb FLC 99*, CSC inhib 5, ALR inh 21 and PP1 counter 0.
For CCN(CC)c1ccc(NC(=O)CCCCC(=O)Nc2ccc(N(CC)CC)cc2)cc1 the results were PP5 inh 4, Calb FLC -9, CSC inhib -3, ALR inh inconclusive and PP1 counter 1.
Screening CCCCCCCC[n+]1cccc(C(=O)N(CC)CC)c1 returned PP5 inh -1, Calb FLC -10, CSC inhib 9, ALR inh -5 and PP1 counter -2.
Screening CN1CCN(C(=O)c2cnn(-c3ccccc3)c2NC(=O)c2ccccc2)CC1 returned PP5 inh 3, Calb FLC 94*, CSC inhib -1, ALR inh -2 and PP1 counter -1.
For CCCNC(=O)C(Cc1ccccc1)NS(=O)(=O)c1ccc2c(c1)CCC(=O)N2 (stereo not drawn) the results were PP5 inh 1, Calb FLC 8, CSC inhib -7, ALR inh 84* and PP1 counter -3.
Screening Cc1cccc(-c2cnn(-c3cccc([N+](=O)[O-])c3)c2N)c1 returned PP5 inh -1, Calb FLC 2, CSC inhib 8, ALR inh 92* and PP1 counter -1.
Screening CCN(CC)c1ccc(/C=C2\SC(N)=NC2=O)cc1 returned Calb FLC -1, CSC inhib -9 and ALR inh 99*.
Screening O=C(Cn1ncc(Cl)c(Cl)c1=O)NCC1CCCCC1 returned PP5 inh 1, CSC inhib 100*, ALR inh 95* and PP1 counter -7.
CN(Cc1ccco1)C(=O)C(Cc1ccccc1)NS(=O)(=O)c1ccc2c(c1)CCC(=O)N2 (stereo not drawn) was read as PP5 inh -1, Calb FLC 6, CSC inhib -7, ALR inh 78* and PP1 counter 1.
Nc1ccc2oc(-c3ccc4nc[nH]c4c3)nc2c1 was read as PP5 inh 3, Calb FLC -3, CSC inhib -6 and PP1 counter -4.
For NC(=O)c1cccc(N=Cc2cc(Cl)cc(Cl)c2O)c1 the results were Calb FLC -1.
For O=C(c1ccccc1[N+](=O)[O-])N1CCN(Cc2ccc3c(c2)OCO3)CC1 the results were PP5 inh 2, Calb FLC -4, CSC inhib -15, ALR inh -10 and PP1 counter -2.

From PubChem
